The text below walks through data of the supplement of paper PMC9135407.

Structures are written as SMILES. “And” between values parts separate entries of the source, which are not always exact repeats. Equal values may be shown once. Where a name gives a salt, the structure may show the parent alone. Out of some 5,800 compounds screened, about 620 (11%) showed activity. For the sample, actives were picked, then their nearest neighbours and some compounds at random. Values without a mark were called inactive.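 The calls were made as follows: active = score above a cut-off or among the top three wells of a plate; in these data no inactive exceeds 0.85.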

For this assay, the system named is primary human hepatic stellate cells (donor 1). As to the kind of experiment: scaled lipid accumulation score (0 = DMSO-like, 1 = nortriptyline-like); higher = stronger HSC inactivation (lipid re-accumulation), active = hit call of the paper. The settings on record: 48 h.
Where [1] appears, read: library stock concentration: 1 mM.
[2] abbreviates: library stock concentration: 10 mM.
Where [3] appears, read: library stock concentration: 3.33 mM.
The mark [4] stands for this setting: library stock concentration: 5.1 mM.
The mark [5] stands for this setting: library stock concentration: 13.5 mM.
Setting [6] is: library stock concentration: 80 uM.
Where [7] appears, read: library stock concentration: 400 uM.
Where [8] appears, read: library stock concentration: 2 mM.

Take `CCCCCCCCC#CCC#CCC#CCCCC(=O)O` [5,8,11-Eicosatriynoic acid]: the “scaled lipid accumulation score” value under setting [1] is no more than -0.021.
On to `CCCCCCCCC#CCC#CCC#CCCCC(=O)O` [5,8,11-Eicosatriynoic Acid], for which the “scaled lipid accumulation score” value under setting [1] was 0.059.
Take `CCCCCCCCCCCCCCCC(=O)N[C@@H](COP(=O)(O)O)C(=O)O`: under setting [1], the “scaled lipid accumulation score” value is no more than -0.021.
Consider `O=C(CCc1ccncc1)NNC(=O)N1Cc2ccccc2Oc2ccc(Cl)cc21`, for which the “scaled lipid accumulation score” value under setting [2] is 0.105.
Consider `CN(C)CCC(c1ccc(Cl)cc1)c1ccccn1` (configuration not stated) [Chlorpheniramine Maleate], for which the “scaled lipid accumulation score” value is, setting by setting: under setting [3], 0.106; under setting [2], no more than 0.
With `CN(C)CCC(c1ccc(Br)cc1)c1ccccn1` (configuration not stated) [Brompheniramine hydrogen maleate], the “scaled lipid accumulation score” value is 0.182 under setting [3] and 0.583 under setting [2].
On to `CN(C)CCC(c1ccc(Cl)cc1)c1ccccn1` (configuration not stated) [Chlorpheniramine], for which the “scaled lipid accumulation score” value under setting [2] was no more than 0.
Still for that read-out and setting: next, `CN(C)CCC(c1ccc(Br)cc1)c1ccccn1.O=C(O)/C=C\C(=O)O` (configuration not stated): 0.9 (active).
With `CN(C)CCC(c1ccc(Br)cc1)c1ccccn1` (single isomer, unassigned; (+)) [(+)-Brompheniramine maleate], the “scaled lipid accumulation score” value under setting [2] was 0.351.
As to `CN(C)CC[C@@H](c1ccc(Cl)cc1)c1ccccn1` [Chlorpheniramine (s) maleate], the “scaled lipid accumulation score” value by setting is: under setting [4], 0.181; under setting [2], 0.005.
Consider `CN(C)CCC(c1ccc(Cl)cc1)c1ccccn1.O=C(O)/C=C\C(=O)O` (configuration not stated), for which, under setting [2], the “scaled lipid accumulation score” value was 0.891 (active).
Turning to `CN(C)CCC(c1ccc(Cl)cc1)c1ccccn1` (configuration not stated) [Chlorpheniramine maleate], the “scaled lipid accumulation score” value was 0.469. Besides, the “scaled lipid accumulation score” value (library stock concentration: 7.3 mM) was 0.251.
In the case of `CN(C)CCC(c1ccc(Br)cc1)c1ccccn1` (configuration not stated) [Brompheniramine maleate], the “scaled lipid accumulation score” value is 0.343. Besides, the “scaled lipid accumulation score” value under setting [2] is 0.275.
Take `CN(C)CC[C@@H](c1ccc(Cl)cc1)c1ccccn1` [Dexchlorpheniramine maleate]: under setting [4], the “scaled lipid accumulation score” value is no more than 0.
As for `CN(C)CC[C@@H](c1ccc(Cl)cc1)c1ccccn1`, the “scaled lipid accumulation score” value under setting [2] was 0.377.
In the case of `CCOc1nc2cccc(C(=O)OC(C)OC(=O)OC3CCCCC3)c2n1Cc1ccc(-c2ccccc2-c2nn[nH]n2)cc1` (configuration not stated) [Candesartan Cilexetil], the “scaled lipid accumulation score” value was no more than 0 under setting [3] and no more than 0 under setting [2].
For `CCOc1nc2cccc(C(=O)OC(C)OC(=O)OC3CCCCC3)c2n1Cc1ccc(-c2ccccc2-c2nn[nH]n2)cc1` (configuration not stated) [Candesartan cilextil], the “scaled lipid accumulation score” value under setting [2] was no more than -0.027.
As to `C/C=C/c1ccc(OC)cc1` [Anethole], the “scaled lipid accumulation score” value under setting [2] is 0.104 and the “scaled lipid accumulation score” value under setting [5] was no more than 0.
With `C/C=C/c1ccc(OC)cc1` [Anethole, trans-], the “scaled lipid accumulation score” value under setting [5] was no more than -0.006.
Consider `CCCCC/C=C\C\C=C/C=C/C=C/[C@@H](SC[C@H](N)C(=O)O)[C@@H](O)CCCC(=O)O` [Leukotriene E4], for which the “scaled lipid accumulation score” value (library stock concentration: 100 uM) was 0.015.
As to `C[C@]1(c2nc3c(C(N)=O)cccc3[nH]2)CCCN1` [Veliparib (ABT-888)], the “scaled lipid accumulation score” value reads like this: under setting [3], no more than 0; under setting [2], no more than 0.
Turning to `C[C@]1(c2nc3c(C(N)=O)cccc3[nH]2)CCCN1` [Veliparib], the “scaled lipid accumulation score” value runs as follows: under setting [6], 0.0075; under setting [7], no more than -0.0045; under setting [8], no more than -0.0045; under setting [2], no more than -0.0045.
Consider `CCCCCCCC/C=C\C/C=C\C/C=C\CCCC(=O)O` [Mead acid (20:3 n-9)], for which the “scaled lipid accumulation score” value under setting [1] is 0.025.
As for `NC(=O)CCC/C=C\C[C@@H]1[C@@H](/C=C/[C@@H](O)CCc2ccccc2)[C@H](O)C[C@@H]1O` [17-phenyl trinor Prostaglandin F2.alpha. amide], under setting [1], the “scaled lipid accumulation score” value was no more than 0.
On to `CS(=O)(=O)CCNCc1ccc(-c2ccc3ncnc(Nc4ccc(OCc5cccc(F)c5)c(Cl)c4)c3c2)o1.Cc1ccc(S(=O)(=O)O)cc1.Cc1ccc(S(=O)(=O)O)cc1` [listing 1 of 2 here], for which the “scaled lipid accumulation score” value under setting [3] was 1.36 (active) and the “scaled lipid accumulation score” value under setting [2] was 1.55 (active).
Regarding `CS(=O)(=O)CCNCc1ccc(-c2ccc3ncnc(Nc4ccc(OCc5cccc(F)c5)c(Cl)c4)c3c2)o1.Cc1ccc(S(=O)(=O)O)cc1.Cc1ccc(S(=O)(=O)O)cc1` [listing 2 of 2 here], under setting [2], the “scaled lipid accumulation score” value is 1.23 (active).
Regarding `CCCCC[C@H](O)/C=C/[C@@H]1[C@@H](C/C=C/CCCC(=O)O)[C@@H](O)C[C@H]1O` [5-trans Prostaglandin F2.alpha.], under setting [1], the “scaled lipid accumulation score” value was no more than 0.
The same measure, in the same setting: with `CCCCC[C@H](O)/C=C/[C@@H]1[C@@H](C/C=C/CCCC(=O)O)[C@@H](O)C[C@H]1O` [5-trans Prostaglandin F2.alpha. (tromethamine salt)] the figure was no more than 0.
Regarding `CC(C)(C)n1nc(Cc2cccc3ccccc23)c2c(N)ncnc21`, the “scaled lipid accumulation score” value under setting [1] is no more than 0.
Same read-out and setting: next, `CCCCC[C@@](C)(O)/C=C/[C@H]1C(=O)C[C@H](O)[C@@H]1C/C=C\CCCC(=O)O` [15(R)-15-methyl Prostaglandin D2]: no more than 0; `CCCCCCCCCCCCCC(=O)N[C@H](C)[C@@H](O)c1ccccc1` [D-erythro-MAPP]: ≤ 0 and 0.048.
As to `CC1(C2CCCC2)Cc2cc(OCC(=O)O)c(Cl)c(Cl)c2C1=O` (configuration not stated), the “scaled lipid accumulation score” value reads like this: under setting [2], no more than -0.055; (library stock concentration: 14 mM) no more than -0.021.
On to `N[C@@H](C(=O)N[C@@H]1C(=O)N2C(C(=O)O)=C(CSc3cn[nH]n3)CS[C@H]12)c1ccc(O)cc1`, for which the “scaled lipid accumulation score” value under setting [2] was no more than 0.
In the case of `CCCCC/C=C/C=C1/C=CC(=O)[C@@H]1C/C=C\CCCC(=O)O` [15-deoxy-.DELTA.12,14-Prostaglandin A2], the “scaled lipid accumulation score” value under setting [1] was no more than 0.
Regarding `CC(=O)c1ccc2c(c1)N(CCCN(C)C)c1ccccc1S2` [Acepromazine maleate], under “library stock concentration: 4.5 mM”, the “scaled lipid accumulation score” value is 0.524.
As for `CC(=O)c1ccc2c(c1)N(CCCN(C)C)c1ccccc1S2.O=C(O)/C=C\C(=O)O` [Acepromazine maleate], the “scaled lipid accumulation score” value under setting [2] is 0.989 (active).
With `CC(=O)c1ccc2c(c1)N(CCCN(C)C)c1ccccc1S2` [Acetopromazine maleate salt], the “scaled lipid accumulation score” value is 0.726.
As to `CCC(=O)c1ccc2c(c1)N(CCCN(C)C)c1ccccc1S2.Cl` [Propionylpromazine hydrochloride], under setting [2], the “scaled lipid accumulation score” value is 0.862 (active).
For `CC#CCC(C)[C@@H](O)/C=C/[C@@H]1[C@H]2C/C(=C\CCCC(=O)O)C[C@H]2C[C@H]1O` (stereo partly drawn) [5-cis-15(R)-Iloprost], the “scaled lipid accumulation score” value under setting [1] was no more than 0.
Take `CN(C)[C@@H]1C(O)=C(C(N)=O)C(=O)[C@@]2(O)C(O)=C3C(=O)c4c(O)cccc4[C@@](C)(O)[C@H]3[C@H](O)[C@@H]12` [Oxytetracycline hydrochloride]: under setting [2], the “scaled lipid accumulation score” value is no more than 0.
Regarding `CN(C)[C@@H]1C(O)=C(C(N)=O)C(=O)[C@@]2(O)C(O)=C3C(=O)c4c(O)cccc4[C@@](C)(O)[C@H]3[C@H](O)[C@@H]12` [Oxytetracycline], the “scaled lipid accumulation score” value is 0.025 (library stock concentration: 4 mM) and no more than 0 under setting [2].
As for `CN(C)[C@@H]1C(O)=C(C(N)=O)C(=O)[C@@]2(O)C(O)=C3C(=O)c4c(O)cccc4[C@@](C)(O)[C@H]3[C@H](O)[C@@H]12` [Oxytetracycline dihydrate], the “scaled lipid accumulation score” value is 0.056.
For the molecule `C[C@@H](O)CN(CCN(C[C@@H](C)O)C[C@@H](C)O)C[C@@H](C)O`, under setting [2], the “scaled lipid accumulation score” value is no more than 0.
On to `NNC(=O)c1ccncc1.Nc1ccc(C(=O)O)c(O)c1` [Pasiniazid], for which the “scaled lipid accumulation score” value under setting [2] was no more than -0.027.
Regarding `C#CCCC[C@@H](O)CCCCCCCCCCC(=O)O` [12(S)-hydroxy-16-Heptadecynoic Acid], the “scaled lipid accumulation score” value under setting [1] is no more than 0.
Regarding `COC(=O)CCSCc1ccc(-c2onc(C)c2NC(=O)OC(C)c2ccccc2Cl)cc1` (configuration not stated), the “scaled lipid accumulation score” value under setting [3] was 0.07 and the “scaled lipid accumulation score” value under setting [2] was no more than 0.
Take `Clc1ccc(Cn2c(CN3CCCC3)nc3ccccc32)cc1` [Clemizole hydrochloride]: the “scaled lipid accumulation score” value was 0.205.
In the case of `Cl.Clc1ccc(Cn2c(CN3CCCC3)nc3ccccc32)cc1` [Clemizole hydrochloride], the “scaled lipid accumulation score” value under setting [2] is 0.991 (active).
The same measure, in the same setting: with `O=C(O)c1c(Sc2ccccc2)c2cc(Cl)ccc2n1Cc1ccc(Cl)cc1` the figure was no more than -0.001.
As to `CCCCCC(O)C=CC1C2CC(CO2)C1CC=CCCCC(=O)O` (configuration not stated), the “scaled lipid accumulation score” value under setting [1] is ≤ 0 and ≤ -0.021.
With `COCC[n+]1c2c(n(Cc3cnccn3)c1C)C(=O)c1ccccc1C2=O` [YM155 (Sepantronium Bromide)], the “scaled lipid accumulation score” value runs as follows: under setting [3], 0.529; under setting [2], 0.748.
Consider `Cl.N#CC1=C(N)NC(=C2C(=O)C=CC=C2OCC2CC2)C=C1C1CCNCC1`, for which the “scaled lipid accumulation score” value under setting [2] was 1.09 (active).
In the case of `N#Cc1c(C2CCNCC2)cc(-c2c(O)cccc2OCC2CC2)nc1N` [IKK-2 Inhibitor VIII], under setting [3], the “scaled lipid accumulation score” value was 0.136.
As for `N#Cc1c(C2CCNCC2)cc(-c2c(O)cccc2OCC2CC2)nc1N`, the “scaled lipid accumulation score” value was no more than -0.016 under setting [6], no more than -0.016 under setting [7] and 0.483 under setting [8].
With `N#CCCc1ccc2c(c1)-c1[nH]c3ccc([N+](=O)[O-])cc3c1CC(=O)N2` [Alsterpaullone, 2-Cyanoethyl], the “scaled lipid accumulation score” value under setting [3] was 0.08.
As to `CCCCCCCC/C=C\CCCCCCCCCCCCCC(=O)N[C@@H](CO)[C@H](O)/C=C/CCCCCCCCCCCCC` [Nervonic Ceramide], under setting [1], the “scaled lipid accumulation score” value was 0.002.
Same read-out and setting: with `CCCCC[C@@H](O)/C=C/[C@H]1[C@H](O)CC(=O)[C@@H]1C/C=C\CCCC(=O)O` [15(R)-Prostaglandin E2] the figure was no more than 0.
`CN(C)CCCN1c2ccccc2Sc2ccc(C(F)(F)F)cc21` [Triflupromazine hydrochloride]: the “scaled lipid accumulation score” value was 0.585. In addition, the “scaled lipid accumulation score” value under setting [4] is 0.697. Further, the “scaled lipid accumulation score” value under setting [2] is 0.508 and 0.792.
Consider `CN1CCN(CCCN2c3ccccc3Sc3ccc(C(F)(F)F)cc32)CC1`, for which the “scaled lipid accumulation score” value under setting [2] was 0.99 (active).
`CN1CCN(CCCN2c3ccccc3Sc3ccc(C(F)(F)F)cc32)CC1` [Trifluoperazine]: the “scaled lipid accumulation score” value (library stock concentration: 4.9 mM) is 0.434.
As for `CN1CCN(CCCN2c3ccccc3Sc3ccc(C(F)(F)F)cc32)CC1` [Trifluoperazine hydrochloride], the “scaled lipid accumulation score” value under setting [2] was 0.396.
On to `CN1CCN(CCCN2c3ccccc3Sc3ccc(C(F)(F)F)cc32)CC1` [Trifluoperazine dihydrochloride], for which the “scaled lipid accumulation score” value is 0.393.
Still for that read-out and setting: with `CCSc1ccc2c(c1)N(CCCN1CCN(C)CC1)c1ccccc1S2` [Thiethylperazine malate] the figure was 0.362.
`CN1CCN(CCCN2c3ccccc3Sc3ccc(C(F)(F)F)cc32)CC1` [Trifluoperazine 2HCl]: the “scaled lipid accumulation score” value reads like this: under setting [3], no more than 0; under setting [2], 0.815.
Turning to `CN1CCN(CCCN2c3ccccc3Sc3ccc(C(F)(F)F)cc32)CC1.Cl.Cl` [Trifluoperazine dihydrochloride], the “scaled lipid accumulation score” value under setting [2] is 0.914 (active).
For the molecule `CN1CCN(CCCN2c3ccccc3Sc3ccc(C(F)(F)F)cc32)CC1.Cl.Cl` [Trifluoperazine], where the note is “library stock concentration: 10.4 mM”, the “scaled lipid accumulation score” value was 0.892 (active).
